“And” between values parts separate entries of the source, which are not always exact repeats. Equal entries are not always repeated. Screen size: about 5,500 compounds; about 2,000 (36%) were called active. Inconclusive results (about 18%) are left out. Cut-off read from the data, not from the text of the source: active = normalized growth mostly below about 0.91 (no sharp cut-off); inconclusive = no clear call, values can overlap the other calls; inactive = mostly above about 0.92. The list shows a part of the results.
Assay: chemical genetic growth profiling, strain panel (AID 1159580);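 note: tested at 20 µM; growth read once vehicle control cultures reached saturation at 30 °C; 1 = growth at the plate median or of vehicle wells; lower values mean less growth of the strain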
Settings: S. cerevisiae deletion strains, growth OD

Measured: normalized growth

O=S(=O)(O)CCS
inactive: locus YAL013W, strain DEP1, stronger effect = lower value 1.01 | locus YAL021C, strain ccr4, stronger effect = lower value 0.983 | locus YAL026C, strain drs2, stronger effect = lower value 1 | locus YAL030W, strain snc1, stronger effect = lower value 0.993 | locus YBL061C, strain skt5, stronger effect = lower value 0.966 | locus YBR009C, strain hhf1, stronger effect = lower value 1.01 | locus YBR021W, strain FUR4, stronger effect = lower value 1.01 | locus YBR023C, strain chs3, stronger effect = lower value 0.989 | locus YBR171W, strain sec66, stronger effect = lower value 0.976 | locus YBR229C, strain ROT2, stronger effect = lower value 1.01 | locus YBR231C, strain swc5, stronger effect = lower value 1.01 | locus YBR279W, strain paf1, stronger effect = lower value 0.986 | locus YCL016C, strain dcc1, stronger effect = lower value 0.976 | locus YCL029C, strain bik1, stronger effect = lower value 0.993 | locus YCL069W, strain vba3, stronger effect = lower value 0.979 | locus YCR088W, strain abp1, stronger effect = lower value 0.985 | locus YDL005C, strain med2, stronger effect = lower value 0.949 | locus YDL035C, strain GPR1, stronger effect = lower value 1.02 | locus YDL040C, strain nat1, stronger effect = lower value 0.999 | locus YDL074C, strain BRE1, stronger effect = lower value 1.05 | locus YDL101C, strain DUN1, stronger effect = lower value 1.02 | locus YDL134C, strain PPH21, stronger effect = lower value 1.01 | locus YDL185W, strain tfp1, stronger effect = lower value 0.985 | locus YDL192W, strain arf1, stronger effect = lower value 0.99 | locus YDR001C, strain nth1, stronger effect = lower value 0.99 | locus YDR069C, strain doa4, stronger effect = lower value 0.992 | locus YDR101C, strain arx1, stronger effect = lower value 1.02 | locus YDR137W, strain rgp1, stronger effect = lower value 0.984 | locus YDR150W, strain NUM1, stronger effect = lower value 1.01 | locus YDR159W, strain sac3, stronger effect = lower value 0.977 | locus YDR162C, strain NBP2, stronger effect = lower value 1.01 | locus YDR195W, strain ref2 0.988 | locus YDR297W, strain sur2, stronger effect = lower value 0.989 | locus YDR318W, strain mcm21, stronger effect = lower value 0.991 | locus YDR334W, strain swr1, stronger effect = lower value 0.982 | locus YDR335W, strain msn5, stronger effect = lower value 0.981 | locus YDR388W, stronger effect = lower value 0.978 | locus YDR392W, strain spt3, stronger effect = lower value 0.928 | locus YDR502C, strain sam2, stronger effect = lower value 0.995 | locus YEL003W, strain gim4, stronger effect = lower value 0.998 | locus YEL037C, strain rad23, stronger effect = lower value 0.985 | locus YEL061C, strain CIN8 (second series), stronger effect = lower value 1.01 | locus YEL061C, strain CIN8, stronger effect = lower value 1.01 | locus YER015W, strain faa2, stronger effect = lower value 0.998 | locus YER016W, strain bim1, stronger effect = lower value 0.945 | locus YER110C, stronger effect = lower value 0.987 | locus YER111C, strain swi4, stronger effect = lower value 0.981 | locus YER155C, strain BEM2 (second series), stronger effect = lower value 1 | locus YER155C, strain BEM2, stronger effect = lower value 1.01 | locus YER167W, strain BCK2, stronger effect = lower value 0.996 | locus YFR010W, strain ubp6, stronger effect = lower value 1.01 | locus YGL078C, strain dbp3, stronger effect = lower value 0.976 | locus YGL086W, strain mad1, stronger effect = lower value 0.997 | locus YGL167C, strain pmr1, stronger effect = lower value 0.985 | locus YGL173C, strain kem1, stronger effect = lower value 0.998 | locus YGL227W, strain vid30, stronger effect = lower value 0.979 | locus YGL240W, strain doc1, stronger effect = lower value 1.01 | locus YGL248W, strain PDE1, stronger effect = lower value 1.03 | locus YGL253W, strain hxk2, stronger effect = lower value 0.986 | locus YGR135W, strain pre9, stronger effect = lower value 0.997 | locus YGR252W, strain gcn5, stronger effect = lower value 0.936 | locus YHR013C, strain ard1, stronger effect = lower value 0.927 | locus YHR027C, strain rpn1, stronger effect = lower value 1.01 | locus YHR030C, strain SLT2, stronger effect = lower value 1.01 and 0.989 | locus YHR079C, strain IRE1 (second series), stronger effect = lower value 0.989 | locus YHR079C, strain IRE1, stronger effect = lower value 0.991 | locus YHR094C, strain hxt1, stronger effect = lower value 0.991 | locus YHR129C, strain ARP1, stronger effect = lower value 1.01 | locus YHR142W, strain chs7, stronger effect = lower value 0.968 | locus YHR200W, strain rpn10, stronger effect = lower value 0.999 | locus YIL066C, strain RNR3, stronger effect = lower value 1.02 | locus YIL073C, strain SPO22, stronger effect = lower value 0.965 | locus YIL125W, strain kgd1, stronger effect = lower value 0.981 | locus YIR030C, strain dcg1, stronger effect = lower value 0.999 | locus YJL092W, strain hpr5, stronger effect = lower value 0.997 | locus YJL095W, strain BCK1 (second series), stronger effect = lower value 0.971 | locus YJL095W, strain BCK1, stronger effect = lower value 1.03 and 0.974 | locus YJL115W, strain asf1, stronger effect = lower value 0.983 | locus YJL129C, strain trk1, stronger effect = lower value 0.946 | locus YJL134W, strain LCB3, stronger effect = lower value 1.01 | locus YJL154C, strain vps35, stronger effect = lower value 0.97 | locus YJL164C, strain tpk1, stronger effect = lower value 0.991 | locus YJL166W, strain qcr8, stronger effect = lower value 1 | locus YJL168C, strain set2, stronger effect = lower value 0.992 | locus YJL187C, strain SWE1 (second series), stronger effect = lower value 1.03 | locus YJL187C, strain SWE1, stronger effect = lower value 0.986 | locus YJR043C, strain POL32, stronger effect = lower value 1.01 | locus YJR066W, strain TOR1, stronger effect = lower value 0.961

From PubChem BioAssay AID1159580 (chemical genetic matrix, 2015)
